High-throughput results from PubChem BioAssay.
Rango-impB inh: qHTS Assay for Inhibitors of Rango (Ran-regulated importin-beta cargo) - Importin beta complex formation; Importin subunit beta-1 (Homo sapiens), Q14974; Potency, µM (highest dose often 92.2 µM), for the others: at the top dose inhibition of complex formation; 0.031% of 340,000 active; Rango CFP/YFP FRET sensor + importin beta, 45 min; calls by dose curve;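 also: 0% = DMSO wells and 100% = buffer wells lacking importin beta; nearly all actives have a fitted effect of over 15% in size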
Target sequence (Q14974 whole entry, looked up): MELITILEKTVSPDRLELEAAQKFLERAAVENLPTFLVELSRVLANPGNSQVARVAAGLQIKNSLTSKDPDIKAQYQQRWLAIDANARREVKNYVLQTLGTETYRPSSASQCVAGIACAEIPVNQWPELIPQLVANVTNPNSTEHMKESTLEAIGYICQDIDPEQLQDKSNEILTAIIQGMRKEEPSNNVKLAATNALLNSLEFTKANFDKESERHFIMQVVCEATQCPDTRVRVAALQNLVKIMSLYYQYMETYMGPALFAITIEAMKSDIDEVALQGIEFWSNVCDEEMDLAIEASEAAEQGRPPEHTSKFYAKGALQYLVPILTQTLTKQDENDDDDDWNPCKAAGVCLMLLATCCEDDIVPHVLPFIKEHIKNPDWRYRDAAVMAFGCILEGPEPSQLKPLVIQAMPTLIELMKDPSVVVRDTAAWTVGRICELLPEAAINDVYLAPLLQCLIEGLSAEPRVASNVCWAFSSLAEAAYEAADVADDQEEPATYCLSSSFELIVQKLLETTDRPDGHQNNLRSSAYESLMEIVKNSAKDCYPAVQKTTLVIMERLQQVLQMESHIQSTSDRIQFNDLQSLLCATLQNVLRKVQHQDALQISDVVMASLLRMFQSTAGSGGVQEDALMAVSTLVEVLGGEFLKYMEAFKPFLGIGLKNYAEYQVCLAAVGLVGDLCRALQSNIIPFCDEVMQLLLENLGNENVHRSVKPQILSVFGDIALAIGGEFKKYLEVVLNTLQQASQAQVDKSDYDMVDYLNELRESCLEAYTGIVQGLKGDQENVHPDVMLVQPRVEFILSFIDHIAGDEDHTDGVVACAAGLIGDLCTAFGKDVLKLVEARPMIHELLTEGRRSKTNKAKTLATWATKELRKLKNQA
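Inhibition scored from the CFP 486 nm/YFP 530 nm FRET ratio 45 min after adding 0.125 microM importin beta to 50 nM Rango biosensor preincubated 5 min with compound (room temperature, PBS with DTT, Tween-20, BSA). No-importin wells as positive control.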
PKM2 activator: qHTS Assay for Activators of Human Muscle isoform 2 Pyruvate Kinase; Pyruvate kinase PKM (Homo sapiens), P14618; purified PKM2, Kinase-Glo ATP luminescence, activation; response scale: 0% is enzyme alone, no compound; Potency, µM (doses to about 57.5 µM), without a hit: at the top dose activation, most hits filed as activators; 0.34% of 260,000 active; also: % is scaled to controls: 0 for no effect and ±100 for the full control effect; nearly all actives have a fitted effect of over 55% in size
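ATP formation by purified human PK-M2, quantified via coupled luciferase luminescence after 1 h at room temperature with 0.1 mM ADP and 0.5 mM PEP final.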
ELG1 repair inh: qHTS screen for small molecules that inhibit ELG1-dependent DNA repair in human embryonic kidney (HEK293T) cells expressing luciferase-tagged ELG1. HEK293T ELG1-luciferase reporter, luminescence, 16 h; DNA damage induced by 5-fluorouridine. Potency, µM (top dose mostly 46.1 µM), inactives show at the top dose activity change, negative = inhibition, most hits filed as inhibitors. 2.3% of 330,000 active; also: % is scaled to controls: 0 for no effect and ±100 for the full control effect; nearly all actives have a fitted effect of over 55% in size
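Overnight (16 hr) co-exposure of 2,000 cells/well to 5-fluorouridine and compound at 37 °C preceded detection. Luciferase was quantified via ONE-Glo luminescence; loss of signal denotes inhibition.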
Rango dissoc inh: qHTS Assay for Inhibitors of RanGTP induced Rango (Ran-regulated importin-beta cargo) - Importin beta complex dissociation; Biochemical FRET Rango-importin beta, RanGTP-induced dissociation; Potency, µM (doses to about 46.1 µM), without a hit: top-dose activity change, negative = inhibition; 0.071% of 340,000 active; AID 540253, 2011; calls by dose curve; also: % of control where 0% means no effect; nearly all actives have a fitted effect of over 45% in size
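Quantitative HTS using a FRET biosensor: 0.1 uM Rango, 0.25 uM importin beta, 0.6 uM Ran, 2 mM GTP, 0.2 uM RCC1 final, PBS with DTT, Tween-20 and BSA. Post-read taken 45 min after Ran addition.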
Tb PGK inh: qHTS Assay to Find Inhibitors of Phosphoglycerate Kinase; 0.043% of 380,000 active; Potency, µM (highest dose often 57.5 µM), without a hit: at the highest dose activity change, negative = inhibition, actives largely listed as inhibitors; PGK/GAPDH coupled, Kinase-Glo luminescence, 60 min; AID 602233, 2012; also: % is scaled to controls: 0 for no effect and ±100 for the full control effect; nearly all actives have a fitted effect of over 60% in size
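Luminescent ATP detection (Kinase-Glo Plus) follows a 60-minute room-temperature incubation, with wells lacking PGK as controls. Buffer: 100 mM TEA (pH 7.6), 5 mM MgCl2, 0.01% Tween-20. Coupling enzyme GAPDH (100 nM final) supplies unstable 1,3-BPG in-well.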
Tb PFK inh: qHTS Assay to Find Inhibitors of T. brucei phosphofructokinase; ATP-dependent 6-phosphofructokinase (Trypanosoma brucei brucei), O15648; AID 485367, 2010; 0.17% of 330,000 active; Potency, µM (highest dose often 57.5 µM), for the others: at the top dose activity, negative = inhibition, most hits filed as inhibitors; T. brucei PFK, ADP-Glo luminescence;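 also: 0% = uninhibited 1x PFK enzyme wells and -100% = no-enzyme wells; nearly all actives have a fitted effect of over 60% in size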
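PFK 1.25 nM, F6P 0.5 mM, ATP 0.1 mM, 0.1 M TEA pH 8.0, 5 mM MgCl2, 0.01% Tween20, 0.1% BSA; 45 min RT. ADP-Glo readout. qHTS titration up to 57 uM; curves fitted, compounds curve-classed.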
Active calls of the source: *. Compounds with a hit are over-represented: about 2.4% of the library has one in this group of screens. Unless noted, calls follow the shape of the dose curve; as a rule, active = well fitted curve in the direction sought with a large enough effect; inconclusive = small, poorly fitted or top-dose-only effect, or another doubt; inactive = no such curve, though single readings can be large; an effect the other way counts as inactive or inconclusive. Potency is read from the fitted curve at half-maximal effect.

What do the screens show for `COc1ccc(CCNc2cc(N3CCN(C(=O)c4ccc(C)cc4)CC3)ccc2[N+](=O)[O-])cc1OC`?
PKM2 activator: 0.0%; ELG1 repair inh: 2.06µM*; Tb PFK inh: 2.1%

What do the screens show for `Cc1cccc(-c2nc3c4ccccc4nc(N4CCN(c5cc(C)ccc5C)CC4)n3n2)c1`?
Tb PGK inh: -8.2%

What do the screens show for `CCc1ccc(NC(=O)c2ccc(F)c(S(=O)(=O)N(CC)c3ccccc3)c2)cc1`?
Rango-impB inh: -0.4%; PKM2 activator: 0.5%; ELG1 repair inh: inconclusive; Rango dissoc inh: 8.2%; Tb PGK inh: -10.2%; Tb PFK inh: -0.5%

How did COc1ccc(COC(=O)c2ccc(C)c(S(=O)(=O)N3CCOCC3)c2)cc1F do in these assays?
Rango-impB inh: 2.4%; ELG1 repair inh: 18.3µM*; Rango dissoc inh: 2.9%; Tb PGK inh: -1.3%; Tb PFK inh: 16.7%

How did O=C1CCCN1S(=O)(=O)c1ccccc1 do in these assays?
Rango-impB inh: 3.5%; PKM2 activator: 2.6%; ELG1 repair inh: inconclusive; Rango dissoc inh: -6.4%; Tb PGK inh: 5.8%; Tb PFK inh: 1.7%

How did O=C(Cc1ccc(F)cc1)NCCc1csc2nc(-c3ccccc3F)nn12 do in these assays?
Tb PGK inh: -1.7%

Results for CCOC(=O)c1ccc(-c2ccc3c(=O)c4ccccc4n(C)c3c2)cc1F ?
Rango-impB inh: inconclusive; PKM2 activator: -57.1%; ELG1 repair inh: -13.5%; Rango dissoc inh: inconclusive; Tb PGK inh: -7.3%; Tb PFK inh: -1.9%

Results for CCOc1ccccc1N(CC(=O)Nc1ccc(OC)cc1OC)S(=O)(=O)c1ccccc1 ?
Rango-impB inh: 0.2%; PKM2 activator: -0.3%; ELG1 repair inh: 16.4µM*; Rango dissoc inh: 10.4%; Tb PGK inh: -9.7%; Tb PFK inh: 0.7%

Results for CCOc1ccc(N=c2oc3cc(O)ccc3cc2C(=O)NCC2CCCO2)cc1 (stereo not drawn) ?
Rango-impB inh: inconclusive; PKM2 activator: -14.3%; ELG1 repair inh: 2.06µM*; Rango dissoc inh: inconclusive; Tb PGK inh: -1.2%; Tb PFK inh: -1.0%

Results for CC(=O)NCCc1nc2cc(NS(=O)(=O)c3ccc(Cl)cc3)ccc2n1C ?
Rango-impB inh: -1.1%; PKM2 activator: -0.9%; ELG1 repair inh: -12.3%; Rango dissoc inh: -3.7%; Tb PGK inh: -6.6%; Tb PFK inh: -1.2%

Results for CC1CC(C)CN(C(=O)CN(C)S(=O)(=O)c2ccc3c(c2)c(=O)n(C)c(=O)n3C)C1 (stereo not drawn) ?
Rango-impB inh: -0.2%; ELG1 repair inh: 0.6%; Rango dissoc inh: -19.0%; Tb PGK inh: -6.4%; Tb PFK inh: 0.2%

Results for Cn1c(=O)n(C)c2cc(CNCc3ccc(F)cc3)ccc21 ?
Tb PGK inh: 2.1%

Results for CC(=O)N1CCc2cc(CNC(=O)Nc3ccc(Br)c(C)c3)ccc21 ?
Tb PGK inh: inactive

How did Cc1cc(NC(=O)c2ccccc2F)n(-c2nc3ccccc3[nH]2)n1 do in these assays?
Rango-impB inh: 2.8%; PKM2 activator: 0.0%; ELG1 repair inh: 16.4µM*; Rango dissoc inh: -10.5%; Tb PGK inh: 7.4%; Tb PFK inh: 2.5%

What do the screens show for `CCOC(=O)c1sc2nc3c(cc2c1N)COC(C)(CC)C3` (stereo not drawn)?
Rango-impB inh: inconclusive; PKM2 activator: 1.1%; ELG1 repair inh: inconclusive; Rango dissoc inh: inconclusive; Tb PGK inh: -5.9%; Tb PFK inh: 0.6%

Results for CC(=O)N1CCN(c2ccc(Oc3ncnc4sccc34)cc2)CC1 ?
Rango-impB inh: -1.2%; PKM2 activator: -0.2%; ELG1 repair inh: 20.6µM*; Rango dissoc inh: -7.5%; Tb PGK inh: -6.1%; Tb PFK inh: -2.3%

Results for COc1ccc(C(=O)N2CCCC(c3nc(-c4cc(OC)c(OC)c(OC)c4)no3)C2)cc1 (stereo not drawn) ?
Rango-impB inh: -6.3%; PKM2 activator: -0.3%; ELG1 repair inh: 7.31µM*; Rango dissoc inh: -0.5%; Tb PGK inh: inactive; Tb PFK inh: -2.9%

How did COc1cc2c(cc1OC)CN(c1nc(CN3CCCCC3)nc3sc4c(c13)CCCC4)CC2 do in these assays?
Rango-impB inh: -1.9%; PKM2 activator: 5.7%; ELG1 repair inh: 23.1µM*; Rango dissoc inh: -14.4%; Tb PGK inh: 2.7%; Tb PFK inh: -1.5%

Results for COc1ccc(C(C)C)cc1S(=O)(=O)NC1CCCC1 ?
Rango-impB inh: 0.3%; PKM2 activator: 1.1%; ELG1 repair inh: 11.8%; Rango dissoc inh: 13.5%; Tb PGK inh: -8.1%; Tb PFK inh: 0.8%

How did CCOc1ccc(-c2nc(S(=O)(=O)c3ccccc3)c(NCc3cccnc3)o2)cc1 do in these assays?
Rango-impB inh: 0.9%; PKM2 activator: -0.2%; ELG1 repair inh: 14.6µM*; Rango dissoc inh: -12.0%; Tb PGK inh: -1.4%; Tb PFK inh: -0.1%

Results for Cc1cc2c(cc1S(=O)(=O)NCc1ccc(F)cc1)n(C)c(=O)c(=O)n2C ?
Tb PGK inh: 5.4%

How did O=C(CCc1nc2ccccc2s1)N1CCN(S(=O)(=O)c2cccs2)CC1 do in these assays?
Rango-impB inh: -1.2%; PKM2 activator: inconclusive; ELG1 repair inh: inconclusive; Rango dissoc inh: -2.1%; Tb PGK inh: inactive; Tb PFK inh: -2.4%
